Test results published in PubChem BioAssay (NCATS).
Results filed as inconclusive are left out. Values without a mark were called inactive. Active and inactive are the calls of the source. Calls follow the shape of the dose curve; as a rule, active = well fitted cell-killing curve with a large enough effect; inconclusive = small, poorly fitted or top-dose-only effect; inactive = flat fitted curve, though single readings scatter.

Assay: MultiTox-Fluor Cytotoxicity Assay - LYMP1-001 - Live Cells (AID 947);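 also: 0% = DMSO only and full inhibition = tetraoctylammonium bromide control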
Conditions: LYMP1-001 lymphoblastoid cells, live-cell protease fluorescence viability; series mostly up to 92.2 µM; activity change, negative = cytotoxicity: at the top concentration
Source text: NIH Chemical Genomics Center [NCGC]
NIH Molecular Libraries Screening Centers Network [MLSCN]
National Institutes of Environmental Health Sciences [NIEHS]
National Toxicology Program [NTP]
We have developed a 1536-well cell-based assay for quantitative high throughput screening (qHTS) against a number of cell lines to determine in vitro cytotoxicity of small molecules. This particular assay uses a human lymphoblastoid cell line (LYMP1-001) purchased from Coriell Institute.
NCGC Assay Protocol Summary:
The MultiTox-Fluor Cytotoxicity Assay (Promega) is a homogeneous method to simultaneously measure the relative number of live and dead cells in culture by detecting changes in cell membrane integrity. There are two fluorogenic peptide substrates in the assay reagent. Viable cells are determined when the cell-permeant substrate (GF-AFC) enters the cell and is cleaved by protease from live cells resulting in liberated fluorophore. This live-cell protease activity restricted to viable cells is proportional to cell number. The dead cells are determined by using fluorogenic cell-impermeant peptide substrate (bis-AAF-R110) which cleaved by dead cell proteases leaking from damaged cell membrane.
Using the MultiTox-Fluor Cytotoxicity Assay, the relative number of live cells was measured in the lymphoblastoid cell line with complete culture medium following compound treatment for 16 hours. The assay was performed in opaque black Kalypsys 1536-well plates. In the screen, tetraoctylammonium bromide was used as positive control. Library compounds were measured for their ability to cause acute toxicity in the cell line, as reflected by a decrease in live cell protease activity, in a concentration-dependent manner. […] AC50 values were determined from concentration-response data modeled with the standard Hill equation.
qHTS protocol for MultiTox-Fluor Cytotoxicity assay
[Step] [Parameter] [Value] [Description]
1. Reagent; 5 uL; 2500 lymphoblastoid cells/well
2. Time; 5 hr; 37 C incubation
4. Controls; 23 nL; Tetraoctylammonium bromide 6.4pM to 92 uM
5. Time; 16 hr; 37 C incubation
6. Reagent; 5 uL; MuliTox-Fluor Assay reagent
7. Time; 60 min; Room Temperature
8. Detection; live-cell fluorescence (Ex/Em=405/510); EnVision plate reader
Keywords: cell viability, cytotoxicity, lymphoblastoid cell line, fluorescence, NTPHTS, NTPHTS_NCGC, NIEHS, EPA, DSSTox, MLSMR, MLSCN, NIH Roadmap, qHTS, NCGC

| Compound | activity change, negative = cytotoxicity [%] | outcome |
| --- | --- | --- |
| C[C@H](CCC(=O)O)[C@H]1CC[C@H]2[C@@H]3CC[C@@H]4C[C@H](O)CC[C@]4(C)[C@H]3C[C@H](O)[C@]12C | -0.973 | – |
| Cc1ncc[nH]1 | 0.461 | – |
| [O-][N+](=Nc1ccccc1)c1ccccc1 | -19.9 | – |
| C/C=C/C=C/C(=O)O | 1.52 | – |
| O=P(O)(O)O | -6.64 | – |
| Oc1ccc(/C=C/c2cc(O)cc(O)c2)cc1 | -6.6 | – |
| CCCCO | -24.2 | – |
| NCCN | 1.47 | – |
| OCc1ccccc1 | -11.1 | – |
| O.O.O.O.O.O.O.O=S(=O)([O-])[O-].[Co+2] | -5.99 | – |
| CCOC(C)OCC | 2.32 | – |
| c1ccc2ccccc2c1 | 8.53 | – |
| NC(N)=O | -10.9 | – |
| Oc1cccc(O)c1O | -19.9 | – |
| OC[C@H]1O[C@@H]2O[C@H]3[C@H](O)[C@@H](O)[C@@H](O[C@H]4[C@H](O)[C@@H](O)[C@@H](O[C@H]5[C@H](O)[C@@H](O)[C@@H](O[C@H]6[C@H](O)[C@@H](O)[C@@H](O[C@H]7[C@H](O)[C@@H](O)[C@@H](O[C@H]1[C@H](O)[C@H]2O)O[C@@H]7CO)O[C@@H]6CO)O[C@@H]5CO)O[C@@H]4CO)O[C@@H]3CO | 1.61 | – |
| ClC(Cl)Cl | -10 | – |
| CO | 6.22 | – |

| Compound | activity change, negative = cytotoxicity [%] | outcome |
| --- | --- | --- |
| Nc1nccs1 | -21.9 | – |
| CC1=CCC2CC1C2(C)C (centres undefined) | 1.28 | – |
| O=c1n(CC2CO2)c(=O)n(CC2CO2)c(=O)n1CC1CO1 (centres undefined) | -26.6 | – |
| C[C@H](CCC(=O)O)[C@H]1CC[C@H]2[C@@H]3[C@H](O)C[C@@H]4C[C@H](O)CC[C@]4(C)[C@H]3C[C@H](O)[C@]12C | 3.4 | – |
| OB(O)O | -9.35 | – |
| Nc1ccc(N=Nc2ccccc2)c(N)n1 | -12.2 | – |
| CCCCC | -20.2 | – |
| CC[C@H]1OC(=O)[C@H](C)[C@@H](O[C@H]2C[C@@](C)(OC)[C@@H](O)[C@H](C)O2)[C@H](C)[C@@H](O[C@@H]2O[C@H](C)C[C@H](N(C)C)[C@H]2O)[C@](C)(O)C[C@@H](C)CN(C)[C@H](C)[C@@H](O)[C@]1(C)O | 15 | – |
| COC(=O)c1ccccc1O | -7.54 | – |
| Nc1ncnc2c1ncn2[C@H]1CC[C@@H](CO)O1 | 3.27 | – |
| CC1=CC(=O)NS(=O)(=O)O1 | 6.97 | – |
| Cc1ccc(S(=O)(=O)O)cc1C | 5.29 | – |
| OCC(O)CO | – | inactive |
| OCl | 6.89 | – |
| CO/N=C(/C(=O)N[C@@H]1C(=O)N2C(C(=O)O)=C(COC(N)=O)CS[C@H]12)c1ccco1 | -7.84 | – |
| CC(C)O | 6.28 | – |
| CC(C)(C)CC(C)(C)c1ccc(OCCO)cc1 | -17.7 | – |
